Source: PubChem BioAssay AID1159580 (chemical genetic matrix, 2015)
About 2,000 (36%) of roughly 5,500 compounds were called active. Roughly 18% stayed inconclusive and do not appear here. Rule as the data show it: active = normalized growth mostly below about 0.91 (no sharp cut-off); inconclusive = no clear call, values can overlap the other calls; inactive = mostly above about 0.92. Some of the results follow.

Test: chemical genetic growth profiling, strain panel (AID 1159580);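 also: tested at 20 µM; growth read once vehicle control cultures reached saturation at 30 °C; 1 = growth at the plate median or of vehicle wells; lower values mean less growth of the strain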
Conditions: S. cerevisiae deletion strains, growth OD

Measured: normalized growth

O=C(NCc1ccc(F)c(Cl)c1)Nc1csc([N+](=O)[O-])c1
inactive: locus YAR019C, strain CDC15, active compounds read low 0.984 | locus YBL105C, strain PKC1, active compounds read low 0.979 | locus YBR135W, strain CKS1, active compounds read low 0.987 | locus YBR136W, strain MEC1, active compounds read low 0.965 | locus YBR160W, strain CDC28, active compounds read low 0.981 | locus YDL017W, strain CDC7, active compounds read low 0.981 | locus YDL028C, strain MPS1, active compounds read low 0.98 | locus YDL101C, strain DUN1, active compounds read low 0.984 | locus YDL108W, strain KIN28, active compounds read low 0.975 | locus YDL132W, strain cdc53, active compounds read low 0.989 | locus YDL214C, strain PRR2, active compounds read low 0.975 | locus YDR052C, strain DBF4, active compounds read low 0.985 | locus YDR054C, strain cdc34, active compounds read low 0.989 | locus YDR226W, strain ADK1, active compounds read low 0.986 | locus YDR477W, strain SNF1, active compounds read low 0.977 | locus YER123W, strain YCK3, active compounds read low 0.917 | locus YER133W, strain GLC7, active compounds read low 0.965 | locus YFL009W, strain cdc4, active compounds read low 0.989 | locus YFL029C, strain CAK1, active compounds read low 0.967 | locus YFR003C, strain YPI1, active compounds read low 0.984 | locus YFR019W, strain FAB1, active compounds read low 0.951 | locus YFR028C, strain CDC14, active compounds read low 0.977 | locus YGR040W, strain KSS1, active compounds read low 0.976 | locus YGR052W, strain FMP48, active compounds read low 1.02 | locus YGR092W, strain DBF2, active compounds read low 0.96 | locus YHR030C, strain SLT2, active compounds read low 0.906 | locus YHR079C, strain IRE1, active compounds read low 0.958 | locus YHR082C, strain KSP1, active compounds read low 0.99 | locus YHR205W, strain SCH9, active compounds read low 0.932 | locus YIL147C, strain SLN1, active compounds read low 0.983 | locus YJL095W, strain BCK1, active compounds read low 0.963 | locus YJL128C, strain PBS2, active compounds read low 0.957 | locus YJL157C, strain FAR1, active compounds read low 0.987 | locus YJR016C, strain ILV3, active compounds read low 0.99 | locus YJR066W, strain TOR1 (second series), active compounds read low 0.952 | locus YJR066W, strain TOR1, active compounds read low 0.987 | locus YKL048C, strain ELM1, active compounds read low 0.98 | locus YKL067W, strain YNK1, active compounds read low 0.973 | locus YKL101W, strain HSL1, active compounds read low 0.947 | locus YKL193C, strain SDS22, active compounds read low 0.987 | locus YKL203C, strain TOR2, active compounds read low 1.03 | locus YLR113W, strain HOG1, active compounds read low 0.922 | locus YLR133W, strain CKI1, active compounds read low 0.962 | locus YLR403W, strain SFP1, active compounds read low 0.948 | locus YML070W, strain DAK1, active compounds read low 0.938 | locus YMR001C, strain CDC5, active compounds read low 0.99 | locus YMR205C, strain PFK2 (second series), active compounds read low 0.962 | locus YMR277W, strain FCP1, active compounds read low 0.991 | locus YNL006W, strain LST8, active compounds read low 0.993 | locus YNL020C, strain ARK1, active compounds read low 0.972 | locus YNL161W, strain CBK1, active compounds read low 0.983 | locus YNL183C, strain NPR1, active compounds read low 0.957 | locus YNL207W, strain RIO2, active compounds read low 0.981 | locus YNL222W, strain SSU72, active compounds read low 0.988 | locus YNL307C, strain MCK1 (second series), active compounds read low 0.973 | locus YOL078W, strain AVO1, active compounds read low 0.983 | locus YOL136C, strain PFK27, active compounds read low 0.942 | locus YOR061W, strain CKA2, active compounds read low 0.966 | locus YOR119C, strain RIO1, active compounds read low 1.01 | locus YOR231W, strain MKK1, active compounds read low 0.939 | locus YOR329C, strain SCD5, active compounds read low 0.981 | locus YPL031C, strain PHO85, active compounds read low 0.983 | locus YPL153C, strain RAD53, active compounds read low 0.969 | locus YPL204W, strain HRR25, active compounds read low 0.981 | locus YPL209C, strain IPL1, active compounds read low 0.981 | locus YPL256C, strain CLN2, active compounds read low 0.916 | locus YPR025C, strain CCL1, active compounds read low 0.989 | locus YPR106W, strain ISR1, active compounds read low 0.978 | locus YPR111W, strain DBF20, active compounds read low 0.977 | strain NNK1, active compounds read low 0.99 | strain TSCII, active compounds read low 0.981
